Source: PubChem BioAssay AID687001 (Broad Institute, 2013)
Results with a measured potency or affinity are listed apart.

Biological target: Protein S100-A4 (Homo sapiens) (UniProt P26447)
Test: S100A4-myosin IIA binding inhibitor potency, dose response, biochemical, fluorescence polarization, cherry-picked hits (AID 687001);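 further: 0% = DMSO neutral control wells and -100% = TFP positive control wells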
Details: FP, S100A4/TAMRA-myosin IIA peptide binding; series mostly up to 11 µM; activity change, negative = inhibition: at the top concentration;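 active means signal-lowering compounds whose fitted half-maximal concentration is at or below twice the top tested dose in every run; inconclusive means runs disagree, flat 30 to 70% inhibition, or poor curve fit; inactive means the rest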

Protein S100-A4 (Homo sapiens), sequence (P26447 whole entry, looked up): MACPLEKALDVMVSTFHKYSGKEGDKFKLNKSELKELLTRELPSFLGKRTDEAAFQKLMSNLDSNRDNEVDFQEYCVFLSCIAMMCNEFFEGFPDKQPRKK

Activity change, negative = inhibition, inactive:
C[C@@H]1CN([C@@H](C)CO)C(=O)c2cccc(NS(=O)(=O)c3ccc(F)cc3)c2O[C@H]1CN(C)C(=O)NC1CCCCC1 1.57%
CO[C@@H]1CN(C)C(=O)c2cc(NS(=O)(=O)CC(F)(F)F)ccc2OC[C@@H](C)N(C)C[C@H]1C 5.53%
Cc1noc(C)c1S(=O)(=O)N(C)C[C@@H]1OCCCC[C@H](C)Oc2ccc(NC(=O)C3CCCCC3)cc2C(=O)N([C@H](C)CO)C[C@H]1C 26.9%
O=C(c1cnn(C(=O)c2ccco2)c1)c1cc(Cl)cc(Cl)c1O 28.1%
O=C(CSc1ccc([N+](=O)[O-])cn1)Nc1ccc2c(c1)OCO2 -0.303%
COc1ccc(C(CNC(=O)C(=O)Nc2ccc3c(c2)OCCO3)N2CCN(C)CC2)cc1 (centres undefined) 0.731%
O=C(Nc1cccc(Cl)c1)N[C@H]1CC[C@H](CCNC(=O)C2CCCC2)O[C@H]1CO -0.796%
O=C1CN(Cc2ccc(F)cc2)C[C@@H]2[C@@H](c3ccc(-c4ccccc4F)cc3)[C@H](CO)N12 1.79%
C[C@@H]1CN([C@H](C)CO)C(=O)c2cc(N(C)C)ccc2O[C@@H](C)CCCCO[C@@H]1CN(C)C(=O)NC1CCCCC1 18.6%
CC(OC(=O)/C=C/c1cccs1)C(=O)NC1CCCCC1C (centres undefined) -1.61%
CCC(=O)N1C[C@H](O)COC[C@H]2O[C@H](CC(=O)NCc3cc(F)cc(F)c3)CC[C@@H]21 16.2%
C[C@H](CO)N1C[C@H](C)[C@@H](CN(C)Cc2cccc(F)c2)Oc2ncc(C#C[C@@H](C)O)cc2C1=O 1.72% [at 10 µM]
CC(C)NC(=O)Nc1ccc2c(c1)C(=O)N([C@H](C)CO)C[C@@H](C)[C@H](CN(C)S(=O)(=O)c1ccccc1)OCCCC[C@@H](C)O2 4.45%
CC(C)[C@H](NC(=O)N1CCn2c1nc1ccccc12)C(=O)NCc1ccccc1Cl 5.14%
CSc1ccccc1OCc1cc(C(=O)NCCN2CCCc3ccccc32)no1 29.8%
COc1ccc(C#Cc2ccc([C@@H]3[C@@H](CO)N4CCCCN(C(=O)Nc5ccc(F)cc5)C[C@@H]34)cc2)cc1 31.6%
O=C1C2C3C=CC(C2C(=O)N1CCO)C1C(=O)N(CCO)C(=O)C31 (centres undefined) -3.48%
COc1ccccc1Nc1cc(C)nc(Nc2ccccc2OC)n1 -4.06%
CC1CCN(c2nc3c(c(=O)[nH]c(=O)n3C)n2CC(C)CSc2nnnn2-c2ccccc2)CC1 (centres undefined) 3.53%
O=C(CN(Cc1ccco1)C(=O)c1cccc(F)c1)Nc1ccccc1C(F)(F)F -0.501%
O=C(CCCN1C(=O)C2CC=CCC2C1=O)Nc1ccccc1F (centres undefined) -3.43%
CCC(=O)N1CCC(C)(C(=O)NCc2ccc(F)cc2)C1 (centres undefined) -3.36%
CN(C)C(CNC(=O)CCc1nc2cc(Cl)ccc2n(Cc2ccccc2)c1=O)c1ccccc1 (centres undefined) 34.5%
O=C(c1ccccc1)c1ccc2nc(N3CCCCC3)c3nncn3c2c1 4.91%
COc1ccc(S(=O)(=O)Nc2ccc3c(c2)C(=O)N([C@H](C)CO)C[C@H](C)[C@H](CN(C)C(=O)Nc2ccccc2)OCCCC[C@H](C)O3)cc1 19%
COC(=O)c1ccc2c(=O)n(CCCCCC(=O)NC3CCCCC3)c(=O)[nH]c2c1 2.1%
O=C1[C@H]2[C@@H](c3ccc(F)cc3)N3C(=O)N(c4cccc(Br)c4)C(=O)[C@@]3(Cc3ccccc3)[C@H]2C(=O)N1C1CCCCC1 -1.44%
CCCNC(=O)[C@@H]1[C@@H](CO)[C@@H]2Cn3c(cccc3=O)[C@H]1N2CCC(F)(F)F -3.13%
CCCCCCCCNC(CO)(CO)CO -3.47%
NC1=NC(=O)C(CC(=O)c2ccc(Cl)cc2)S1 (centres undefined) 1.05%
COc1ccccc1CNC(=O)COC(=O)CSc1ccc(Cl)cc1 -3.44%
COc1ccccc1NC(=O)N1CCCCN2[C@H](C1)[C@@H](c1ccc(C#CC3CC3)cc1)[C@@H]2CO 40.1%
CO[C@H]1CN(C)C(=O)c2cc(NC(=O)C3CC3)ccc2OC[C@H](C)N(C(=O)CN(C)C)C[C@H]1C -1.28%
CCOC(=O)[C@]12CCC=C1N(Cc1ccc3c(c1)OCO3)C(=O)[C@H](CC(=O)NCc1cccc(C(F)(F)F)c1)C2 -1.06%
C[C@H]1CN([C@@H](C)CO)C(=O)Cc2cc(NC(=O)CCC(F)(F)F)ccc2O[C@@H]1CN(C)C 6.39%
COc1ccc(C)cc1NS(=O)(=O)c1ccc2c(c1)N(C)CCO2 -2.05%
Cc1cccc(NS(=O)(=O)c2c(C(=O)N3CCOCC3)c(C)n(C)c2C)c1C -2.74%
COC(=O)c1sccc1NC(=O)Nc1ccc(C)c(C)c1 -1.95%
C[C@H](CO)N1C[C@H](C)[C@@H](CN(C)Cc2ccc(C(=O)Nc3ccccc3N)cc2)Oc2c(NC(=O)C3CCCCC3)cccc2C1=O 12.5%
